From PubChem BioAssay (NCATS) come the findings set out here.

The structures appear in SMILES notation. Records with an inconclusive call do not appear. Activity calls are given as the source filed them. Unless noted, calls come from the whole dose curve; as a rule, active = well fitted curve in the direction sought with a large enough effect; inconclusive = small, poorly fitted or top-dose-only effect, or another doubt; inactive = no such curve, though single readings can be large; an effect the other way counts as inactive or inconclusive.

Assay [1] in a line: High-throughput drug toxicity screening in the BPDCN cell line Cal-1 (AID 1224825; call rule not given here). Particulars: Cal-1 BPDCN cell viability, qHTS; at 45.8 µM (top of the series) unless noted. An outline of the steps:
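Exponentially growing Cal-1 cells, 500 per well in phenol red-free RPMI with 10% FBS, were exposed to compounds for 48 h at 37 °C, 5% CO2. Viability was read by CellTiter-Glo luminescence and normalised to DMSO (100%) and 9.2 uM bortezomib (0%).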
Background: In qHTS, concentration-response curves come from the screen itself.

Assay [2] is described as follows: qHTS assay for measurement of the activity of small molecule inhibitors on Zika virus induced Caspase-3 activity in human iPSC derived neural progenitor cells (hNPCs) (AID 1224857). Note: nearly all actives have a fitted effect of over 65% in size. Note: potency is the fitted concentration of half-maximal effect. In short, it runs like this:
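Values are percent inhibition of virus-induced caspase-3/7 signal, scaled between uninfected cells and ZIKV-infected cells. Infection used 2 FFU/cell for 6 h after 1 h compound exposure.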

A short description of assay [3]: qHTS assay for measurement of the activity of small molecule inhibitors on Zika virus induced Caspase-3 activity in human astrocytoma cells (AID 1224859). Note: potency is the fitted concentration of half-maximal effect. An outline of the steps:
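Compound added 1 h pre-infection; ZIKV 2 FFU/cell on SNB-19 cells, 6 h, 37 C/5% CO2. Caspase-Glo 3/7 luminescence; values as % inhibition of ZIKV-induced caspase activity.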

Assay [4] in a line: qHTS Screen of the MIPE 4.0 Collection Against Ewings Sarcoma (RDES) (AID 1259252). Note: nearly all actives have a fitted effect of over 35% in size. Note: potency is the fitted concentration of half-maximal effect. An outline of the steps: (§1)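 Compound titrations go onto adherent log-phase cells 4 h after seeding, incubate 48 h at 37C, then CellTiter-Glo luminescence reports viability relative to DMSO and cell-free controls.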
The nature of assay [5]: qHTS Screen of the MIPE 4.0 Collection Against Ewings Sarcoma (TC71) (AID 1259253). Note: nearly all actives have a fitted effect of over 40% in size. Note: potency is the fitted concentration of half-maximal effect. In short, it runs like this:
as §1

Assay [6] is described as follows: qHTS assay to identify small molecule inhibitors of chordoma cells - UCH-1 (AID 1259355). Note: % is set by controls: 0 for no effect and ±100 for the full control effect; nearly all actives have a fitted effect of over 55% in size. In short, it runs like this: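 Luminescent ATP read-out (CellTiter-Glo, 30min at room temperature) measured viability of UCH-1 cells exposed for 48hr to test drugs at 15 concentrations, co-dosed with a five-agent combination of auranofin, camptothecin, doxorubicin, rubitecan and topotecan.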

Assay [7] is described as follows: qHTS assay to identify small molecule inhibitors of chordoma cells - UCH-2 (AID 1259356). Note: % is set by controls: 0 for no effect and ±100 for the full control effect.
Assay [8] in a line: P-glycoprotein substrates identified in KB-8-5-11 adenocarcinoma cell line, qHTS therapeutic library screen (AID 1346987). Note: nearly all actives have a fitted effect of over 65% in size. Note: potency is the fitted concentration of half-maximal effect. An outline of the steps:
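P-gp-mediated resistance screen: KB-8-5-11 cells treated 72 h with compounds in dose-response. CellTiter-Glo viability.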

Assay [9] can be described thus: qHTS Screen of the MIPE 4.0 Collection Against Ewings Sarcoma (EW8) (AID 1259255).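 For viability: 100% = DMSO-treated cells and 0% = medium-only wells without cells.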 Note: nearly all actives have a fitted effect of over 35% in size. Note: potency is the fitted concentration of half-maximal effect. In short, it runs like this:
as §1

Assay [10] in a line: qHTS Screen of the MIPE 4.0 Collection Against Ewings Sarcoma (TC32) (AID 1259256). Note: nearly all actives have a fitted effect of over 45% in size. Note: potency is the fitted concentration of half-maximal effect. In short, it runs like this:
as §1

Assay [11] deals with Atrial natriuretic peptide receptor 1 (Homo sapiens) (UniProt P16066). The experiment in a line: Natriuretic polypeptide receptor (hNpr1) antagonism - Pilot screen (AID 1347049; calls by dose curve;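 note: agonist-evoked cGMP luminescence read 20 min after hNppA addition; % is set by controls: 0 for no effect and ±100 for the full control effect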). In short, it runs like this: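 HEK293 cells co-expressing hNpr1 and the GloSensor pGS-40F cGMP luciferase sensor were preloaded with 2% GloSensor reagent for 2 h. Compounds were added for 30 min at room temperature, then cells were stimulated with 0.1 nM hNppA for 20 min before luminescence readout.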

The nature of assay [12]: NS1 protein of Zika virus - qHTS assay to identify small molecule inhibitors in human HEK 293 cells (AID 1347053).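 Note: plate controls were infected untreated cells for no effect and uninfected cells for full effect; nearly all actives have a fitted effect of over 55% in size.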 In short, it runs like this: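 HEK 293; 20 h pre-culture, 37 C/5% CO2; cpd 1 h pre-infection; ZIKV MR766, MOI = 0.5, 24 h, 37 C; TR-FRET NS1 readout (two anti-NS1 Abs); norm. to no-virus vs infected.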
Assay [13] concerns the target Tyrosine-protein phosphatase non-receptor type substrate 1 (Homo sapiens) + Leukocyte surface antigen CD47 (Homo sapiens) (UniProt P78324+Q08722). Description: CD47-SIRPalpha protein protein interaction - LANCE assay qHTS validation (AID 1347057; active = well fitted curve in the direction sought with a large enough effect in the signal ratio, with a control signal flat, not every such curve was filed as active; the % refers to the signal ratio; note: 0% is about no effect). In short, it runs like this: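 First, His-tagged CD47 and Eu-labelled anti-His antibody met the compound for 30 min; next, site-specifically biotinylated SIRPalpha was added for 30 min; finally streptavidin-APC was added before reading the TR-FRET ratio.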

Assay [14] is described as follows: Identifying Small Molecule Inhibitors of Pancreatic Cancer Stem Cells (A2780, Spheroid) (AID 1259357).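 Note: potency is the fitted concentration of half-maximal effect; compound exposure lasted 48 h before the ATP luminescence read.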 The note with it: Potency: A2780 spheroid viability. In short, it runs like this:
(§2)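 Monolayer and spheroid cultures are compared. Spheroids form over 14 days in stem cell medium on hydrogel-coated low-attachment plates, then are exposed to compound for 48 h before CellTiter-Glo luminescence.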

A short description of assay [15]: Identifying Small Molecule Inhibitors of Pancreatic Cancer Stem Cells (SN12C, Adherent) (AID 1259358).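 Note: potency is the fitted concentration of half-maximal effect; cell survival measured after 48 h of compound exposure.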 An outline of the steps: (§3)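 Viability is scored by CellTiter-Glo luminescence 48 h after dosing, expressed as percent activity against vehicle and no-cell references. Spheroid formats rely on cells cultured 14 days in stem cell media beforehand.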
Assay [16] is described as follows: Identifying Small Molecule Inhibitors of Pancreatic Cancer Stem Cells (Panc1, Spheroid) (AID 1259359).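 Note: potency is the fitted concentration of half-maximal effect; compound exposure lasted 48 h before reading.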 The note with it: Panc1 spheroid cancer stem cell viability. In short, it runs like this: as §3
A short description of assay [17]: Identifying Small Molecule Inhibitors of Pancreatic Cancer Stem Cells (SN12C, Spheroid) (AID 1259360). Note: potency is the fitted concentration of half-maximal effect. Particulars: Potency: SN12C spheroid viability. An outline of the steps: as §2
Assay [18] is described as follows: Identifying Small Molecule Inhibitors of Pancreatic Cancer Stem Cells (A278, Adherent) (AID 1259361). Note: nearly all actives have a fitted effect of over 35% in size. In short, it runs like this:
as §3

Assay [19] in a line: Identifying Small Molecule Inhibitors of Pancreatic Cancer Stem Cells (Panc1, Adherent) (AID 1259362). Note: potency is the fitted concentration of half-maximal effect. The note with it: Potency: viability. In short, it runs like this: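 Pre-formed 14-day tumor spheroids or adherent cells dosed and incubated 48 h, 37C, 5% CO2. Viability assessed by CellTiter-Glo.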

Tyrosine-protein phosphatase non-receptor type substrate 1 (Homo sapiens) + Leukocyte surface antigen CD47 (Homo sapiens), sequence (P78324 whole entry, looked up): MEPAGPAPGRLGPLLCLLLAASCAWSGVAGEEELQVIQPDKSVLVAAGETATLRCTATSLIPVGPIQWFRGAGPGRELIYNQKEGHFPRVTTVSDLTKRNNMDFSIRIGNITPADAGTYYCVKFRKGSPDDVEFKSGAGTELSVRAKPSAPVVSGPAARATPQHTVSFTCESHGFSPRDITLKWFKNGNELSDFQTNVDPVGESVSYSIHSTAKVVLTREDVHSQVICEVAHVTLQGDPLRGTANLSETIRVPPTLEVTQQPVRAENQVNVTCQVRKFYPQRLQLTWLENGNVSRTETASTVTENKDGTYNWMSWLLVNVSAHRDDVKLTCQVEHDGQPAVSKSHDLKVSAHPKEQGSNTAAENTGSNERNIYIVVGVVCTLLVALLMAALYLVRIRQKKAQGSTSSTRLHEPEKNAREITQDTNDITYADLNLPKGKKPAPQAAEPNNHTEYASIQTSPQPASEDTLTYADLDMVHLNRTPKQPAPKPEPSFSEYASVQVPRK
Tyrosine-protein phosphatase non-receptor type substrate 1 (Homo sapiens) + Leukocyte surface antigen CD47 (Homo sapiens), sequence (Q08722 whole entry, looked up): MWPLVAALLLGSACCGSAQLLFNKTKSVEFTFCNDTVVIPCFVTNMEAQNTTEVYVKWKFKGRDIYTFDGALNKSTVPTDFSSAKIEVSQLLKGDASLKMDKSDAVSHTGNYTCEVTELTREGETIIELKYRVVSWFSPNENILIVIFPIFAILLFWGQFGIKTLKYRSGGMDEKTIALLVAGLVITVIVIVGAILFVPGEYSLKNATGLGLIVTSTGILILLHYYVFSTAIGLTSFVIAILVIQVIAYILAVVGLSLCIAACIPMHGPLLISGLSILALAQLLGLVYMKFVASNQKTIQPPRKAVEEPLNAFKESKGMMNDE
Atrial natriuretic peptide receptor 1 (Homo sapiens), sequence (P16066 whole entry, looked up): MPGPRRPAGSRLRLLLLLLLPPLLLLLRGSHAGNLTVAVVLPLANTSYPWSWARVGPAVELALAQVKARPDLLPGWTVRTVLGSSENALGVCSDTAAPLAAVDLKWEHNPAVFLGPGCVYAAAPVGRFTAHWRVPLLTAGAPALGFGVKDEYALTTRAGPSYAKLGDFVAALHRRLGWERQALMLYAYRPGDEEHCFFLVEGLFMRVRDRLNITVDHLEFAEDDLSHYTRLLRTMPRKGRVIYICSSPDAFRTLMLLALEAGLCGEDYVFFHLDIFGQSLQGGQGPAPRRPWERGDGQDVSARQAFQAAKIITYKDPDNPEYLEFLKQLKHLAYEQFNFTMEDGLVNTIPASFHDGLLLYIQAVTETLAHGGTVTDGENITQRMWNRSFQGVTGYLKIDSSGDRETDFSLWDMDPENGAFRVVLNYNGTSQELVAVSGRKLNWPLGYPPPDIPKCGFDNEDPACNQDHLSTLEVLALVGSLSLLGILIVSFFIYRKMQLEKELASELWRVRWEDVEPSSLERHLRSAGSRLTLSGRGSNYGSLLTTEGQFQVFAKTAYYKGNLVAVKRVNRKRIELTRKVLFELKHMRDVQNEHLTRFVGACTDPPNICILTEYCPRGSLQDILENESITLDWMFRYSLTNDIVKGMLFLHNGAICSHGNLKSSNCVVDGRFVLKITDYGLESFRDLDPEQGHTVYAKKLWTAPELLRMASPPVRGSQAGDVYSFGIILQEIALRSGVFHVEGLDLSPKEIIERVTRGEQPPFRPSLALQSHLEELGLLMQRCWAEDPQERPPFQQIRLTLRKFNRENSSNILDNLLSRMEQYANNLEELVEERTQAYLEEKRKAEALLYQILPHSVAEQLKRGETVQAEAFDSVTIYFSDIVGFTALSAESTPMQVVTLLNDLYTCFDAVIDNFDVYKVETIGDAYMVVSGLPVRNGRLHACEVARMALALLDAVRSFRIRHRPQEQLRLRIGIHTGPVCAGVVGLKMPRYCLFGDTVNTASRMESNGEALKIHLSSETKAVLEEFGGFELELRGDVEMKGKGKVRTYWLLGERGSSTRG

On to `O=C(O)CCNC(=O)c1ccc(N=Nc2ccc(O)c(C(=O)O)c2)cc1`, for which the viability (% of control) in assay [1] is 130%. The Potency result in assay [2], in assay [3], in assay [6], in assay [7] and in assay [8] was “inactive” each time. Also, the Potency in [4] and in assay [5] was 9.35 µM (active) throughout.
On to `COc1cc2c(cc1OC)C1CC(=O)C(CC(C)C)CN1CC2` (configuration not stated), for which the viability (% of control) in assay [1] came out at 100%. The Potency entry in assay [2], in [3], in [4], in assay [9], in assay [10] and in assay [8] was “inactive” throughout. Further, the Potency result in assay [11] and in assay [12] was “inactive” in each case. Besides, the result in assay [13] was inactive.
In the case of `CC(C)(S)[C@@H](N)C(=O)O`, the viability (% of control) in assay [1] was 106%. The Potency result in [2], in assay [3], in [4], in assay [5], in assay [9] and in assay [10] was “inactive” each time. Moreover, the Potency result in [6], in [7] and in [12] was “inactive” throughout.
Consider `O=C(O)c1cc(=O)c2c(OCC(O)COc3cccc4oc(C(=O)O)cc(=O)c34)cccc2o1`, for which the viability (% of control) in assay [1] was 115%. The Potency entry in assay [2], in [3], in [4], in assay [5], in assay [9] and in assay [10] was “inactive” each time. In addition, the Potency entry in [6], in [7] and in assay [12] was “inactive” throughout.
Take `C[C@@H](c1ncncc1F)[C@](O)(Cn1cncn1)c1ccc(F)cc1F`: the viability (% of control) in assay [1] amounted to 55.6%. In addition, the Potency entry in [2], in assay [3], in [4], in assay [5], in assay [10] and in assay [12] was “inactive” each time. The outcome in assay [13] was inactive.
`COc1c2occc2cc2ccc(=O)oc12`: the viability (% of control) in [1] is 93.5%. The Potency entry in assay [2], in assay [3], in [4], in assay [9], in [6] and in [7] was “inactive” throughout. In assay [12], the Potency result was “inactive”. Moreover, the Potency in assay [10] is 3.32 µM (active).
As for `COC(=O)N[C@H](C(=O)N[C@@H](Cc1ccccc1)[C@@H](O)CN(Cc1ccc(-c2ccccn2)cc1)NC(=O)[C@@H](NC(=O)OC)C(C)(C)C)C(C)(C)C`, the viability (% of control) in assay [1] worked out at 107%. In addition, the Potency result in assay [2], in assay [3], in [4], in assay [9], in [10] and in assay [8] was “inactive” each time.
In the case of `O=C(c1ccccc1)c1ccc2n1CCC2C(=O)O` (configuration not stated), in assay [1], the viability (% of control) stood at 15.1%. For the same molecule, the Potency in assay [2] is 18.7 µM (active); in [3], 16.6 µM (active); in [4], 3.32 µM (active); in assay [5], 4.18 µM (active); in assay [9] it was 6.62 µM (active); in [10] it was 3.72 µM (active). Besides, the Potency result in assay [6], in assay [7], in [8] and in assay [11] was “inactive” each time. Moreover, the result in assay [13] was inactive.
Take `COc1ccc(C2(C#N)CCC(C(=O)O)CC2)cc1OC1CCCC1` (configuration not stated): the viability (% of control) in assay [1] came to 87.2%. Moreover, the Potency result in assay [2], in [3], in assay [4], in [5], in assay [9] and in [10] was “inactive” in each case. Besides, the Potency entry in assay [6] and in assay [7] was “inactive” throughout.
Regarding `CCN(CC)CCOc1ccc(Nc2ncc3cc(-c4c(Cl)cccc4Cl)c(=O)n(C)c3n2)cc1`, the viability (% of control) in assay [1] was 2.59%. In addition, the Potency result in assay [2] and in [3] was “inactive” throughout. Also, the Potency in assay [4] was 1.87 µM (active); in assay [9], 0.235 µM (active); in assay [10], 2.64 µM (active); in assay [14], 13.2 µM (active); in [15], 0.662 µM (active); in assay [16], 1.05 µM (active). In addition, the Potency was 16.6 µM (active) in [17], 0.296 µM (active) in assay [19] and 0.166 µM (active) in assay [8]. The IC50 (viability decrease) in assay [18] was 1.48 µM (active). Further, the result in [13] was inactive.
